Results on 40 molecules are retold here after PubChem BioAssay (Tox21).

SMILES strings stand for the structures. Results filed as inconclusive are left out. A number with no mark means an inactive call. Activity calls are given as the source filed them. Calls follow the shape of the full dose curve.
% is scaled to controls: 0 for no effect and ±100 for the full control effect.

The target in this experiment is Peroxisome proliferator-activated receptor delta (Homo sapiens) (UniProt Q03181). Description: qHTS assay to identify small molecule agonists of the peroxisome proliferator-activated receptor delta (PPARd) signaling pathway (AID 743212). Conditions: HEK293H PPARd-UAS-bla, beta-lactamase FRET ratio, 17 h; series mostly up to 62.6 µM; activation: at the top concentration. From the text: U.S. Tox21 Program National Center for Advancing Translational Sciences [NCATS] NIH Chemical Genomics Center [NCGC] U.S. Environmental Protection Agency [EPA] National Institutes of Environmental Health Sciences [NIEHS] National Toxicology Program [NTP] U.S. Food and Drug Administration [FDA] Tox21 Assay Overview: The peroxisome proliferator-activated receptors (PPARs) are lipid-activated transcription factors of the nuclear receptor superfamily with three distinct subtypes namely PPAR alpha, PPAR delta (PPARd) and PPAR gamma. All these subtypes heterodimerizes with Retinoid X receptor (RXR) and have different physiological functions. […] To identify the compounds that activate PPAR-delta signaling, GeneBLAzer PPAR delta UAS-bla HEK293H cell line (Invitrogen, Carlsbad, CA, USA) containing a beta-lactamase reporter gene under the control of an Upstream Activator Sequence (UAS) was used to screen the Tox21 compound library.
Chain of Peroxisome proliferator-activated receptor delta (Homo sapiens) (Q03181 whole entry, looked up): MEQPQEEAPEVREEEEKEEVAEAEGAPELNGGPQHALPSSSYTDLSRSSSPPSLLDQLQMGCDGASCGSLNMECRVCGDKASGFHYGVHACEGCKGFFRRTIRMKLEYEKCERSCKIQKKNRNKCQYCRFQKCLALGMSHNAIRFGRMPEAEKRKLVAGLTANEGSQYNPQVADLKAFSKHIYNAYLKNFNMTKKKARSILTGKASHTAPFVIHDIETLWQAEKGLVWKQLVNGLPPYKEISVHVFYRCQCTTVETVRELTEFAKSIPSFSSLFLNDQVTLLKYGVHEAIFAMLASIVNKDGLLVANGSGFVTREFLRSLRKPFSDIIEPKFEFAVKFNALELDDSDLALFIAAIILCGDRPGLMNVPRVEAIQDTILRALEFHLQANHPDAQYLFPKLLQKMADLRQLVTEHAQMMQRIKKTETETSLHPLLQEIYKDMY
Tox21 Assay Protocol Summary: PPARd-bla cells were dispensed at 3000 cells/6uL/well in 1536-well black wall/clear bottom plates using a Multidrop Combi (Thermo Fisher Scientific, Waltham, MA) dispenser. After the assay plates were incubated at 37 C and 5% CO2 for 5 h, 23 nL of compounds dissolved in DMSO, positive controls or DMSO only was transferred to the assay plate by a Pintool station (Kalypsys, San Diego, CA). The assay plates were incubated at 37C for 17 h. After 1 uL of LiveBLAzerTM B/G FRET substrate was added using a Bioraptr Flying Reagent Dispenser (FRD) workstation (Beckman Coulter, Indianapolis, IN, USA), the plates were incubated at room temperature for 2 h, and fluorescence intensity was measured by an Envision plate reader (PerkinElmer, Shelton, CT).
Background: qHTS replaces the single test concentration by a dilution series.
In the case of `CCOC(=O)N(C)N=O`, the “activation” value is 2.18%.

As to `O=C(Cl)c1ccccc1`, the “activation” value is -0.698% [at 81.1 µM].

In the case of `CC(C)[C@]12CC(=O)[C@H](C)[C@H]1C2`, the “activation” value was -2.43%.

Take `C[C@H](N)C(=O)c1ccccc1`: the “activation” value was 0.565% [at 81.1 µM].

On to `CC(C)(O)C(Cl)(Cl)Cl`, for which the “activation” value was 0.316%.

On to `ClCCCCl`, for which the “activation” value was 4.09% [at 81.1 µM].

As to `[P]#[In]`, the “activation” value was 0.0192%.

For `CCN[C@H](C)Cc1cccc(C(F)(F)F)c1`, the “activation” value is -0.585% [at 81.1 µM].

Take `CCCCCCCC(=O)Cl`: the “activation” value was -2.79% [at 81.1 µM].

Take `CCCCOC(C)=O`: the “activation” value is -1.62% [at 81.1 µM].

For the molecule `ClCC1CO1` (stereo not given), the “activation” value was -3.58%.

As to `CCOc1cc(OP(=S)(OC)OC)nc(CC)n1`, the “activation” value was -1.09%.

Consider `O=C1C2CC=CCC2C(=O)N1SC(Cl)(Cl)Cl` (stereo not given), for which the result was inactive.

Regarding `O=P(O)(O)CN(CP(=O)(O)O)CP(=O)(O)O`, the “activation” value was 0.706% [at 29.1 µM].

On to `ClCCN1CCCC1`, for which the “activation” value was 3.47%.

For `COc1cc(CCN)cc(OC)c1OC`, the “activation” value is -4.01% [at 81.1 µM].

On to `CCN[C@@H](C)Cc1cccc(C(F)(F)F)c1`, for which the “activation” value is -1.56%.

Regarding `CC(O)CCl` (stereo not given), the “activation” value is -1.2%.

For the molecule `CC(C)N(Cc1ccccc1)C(=O)C(C)(C)C`, the “activation” value is 0.778%.

On to `CCOC(=O)C(Cl)Cc1cc(-n2nc(C)n(C(F)F)c2=O)c(F)cc1Cl` (stereo not given), for which the “activation” value was 1.79%.

In the case of `C(COCC1CO1)OCC1CO1` (stereo not given), the “activation” value is 2.78%.

As to `O=C1CC(=O)NC(=O)N1`, the “activation” value is 0.276%.

As for `CCOC(=O)NC(C)(C)Cc1ccc(Cl)cc1`, the “activation” value is 5.2%.

Regarding `COP(=O)(OC)O/C(C)=C/C(=O)N(C)C`, the “activation” value is 2.85% [at 81.1 µM].

Take `C=CCc1cc(OC)c2c(c1)OCO2`: the “activation” value is -0.158% [at 81.1 µM].

Regarding `O=P(O)(O)c1ccccc1`, the “activation” value is 1.43%.

Turning to `O=C(O)C(Br)(Br)Br`, the “activation” value is -2.27%.

As for `C=CCCC#N`, the “activation” value is 0.722%.

Turning to `COc1ccc(CN2CCNCC2)c(OC)c1OC`, the “activation” value is 0.906%.

`CCOP(=S)(OCC)Oc1ccc(Cl)cc1Cl`: the “activation” value was -1.67%.

As for `COc1ccc2c(C(=O)c3ccc(Cl)cc3)c(C)n(CC(=O)O)c2c1`, the “activation” value was -1.24%.

In the case of `CCC1(CC)C(=O)C=CNC1=O`, the “activation” value is -1.02%.

On to `COC(=O)[C@@H](N)CCCN/C(N)=N/[N+](=O)[O-]`, for which the “activation” value was -1.21%.

Consider `Clc1nc(Cl)nc(Nc2ccccc2Cl)n1`, for which the “activation” value is -4.47%.

In the case of `C=C(C)[C@H]1CN[C@H](C(=O)O)[C@H]1CC(=O)O`, the “activation” value is 1.11%.

For `CC(C)(N)Cc1ccccc1Cl`, the “activation” value is 2.33%.

In the case of `ClCOCCl`, the “activation” value is -3.31% [at 81.1 µM].

As for `CC(Cc1ccccc1)NCCn1cnc2c1c(=O)n(C)c(=O)n2C` (stereo not given), the “activation” value is 0.494% [at 81.1 µM].

`COP(=O)(O)OC`: the “activation” value is 0.8% [at 81.1 µM].

In the case of `CCN(CC)C1CCCCC1`, the “activation” value is 2.29%.
